{"source": "PubChem BioAssay (Tox21)", "note": "Results filed as inconclusive are left out. Entries that show only a call come without a potency. A number with no mark means an inactive call. The source made the active and inactive calls. The call rests on the fitted dose curve; in most records, active means well fitted inhibition curve with a large enough effect in the signal ratio in the repeat runs (not every such curve was filed as active); inconclusive means weak or mixed curves; inactive means flat fitted curve, though single readings scatter; the % refers to the signal ratio. Potency means the concentration at half of the fitted maximal effect."}
{"target": "Progesterone receptor (Homo sapiens) (UniProt P06401)", "sequence (P06401 whole entry, looked up)": "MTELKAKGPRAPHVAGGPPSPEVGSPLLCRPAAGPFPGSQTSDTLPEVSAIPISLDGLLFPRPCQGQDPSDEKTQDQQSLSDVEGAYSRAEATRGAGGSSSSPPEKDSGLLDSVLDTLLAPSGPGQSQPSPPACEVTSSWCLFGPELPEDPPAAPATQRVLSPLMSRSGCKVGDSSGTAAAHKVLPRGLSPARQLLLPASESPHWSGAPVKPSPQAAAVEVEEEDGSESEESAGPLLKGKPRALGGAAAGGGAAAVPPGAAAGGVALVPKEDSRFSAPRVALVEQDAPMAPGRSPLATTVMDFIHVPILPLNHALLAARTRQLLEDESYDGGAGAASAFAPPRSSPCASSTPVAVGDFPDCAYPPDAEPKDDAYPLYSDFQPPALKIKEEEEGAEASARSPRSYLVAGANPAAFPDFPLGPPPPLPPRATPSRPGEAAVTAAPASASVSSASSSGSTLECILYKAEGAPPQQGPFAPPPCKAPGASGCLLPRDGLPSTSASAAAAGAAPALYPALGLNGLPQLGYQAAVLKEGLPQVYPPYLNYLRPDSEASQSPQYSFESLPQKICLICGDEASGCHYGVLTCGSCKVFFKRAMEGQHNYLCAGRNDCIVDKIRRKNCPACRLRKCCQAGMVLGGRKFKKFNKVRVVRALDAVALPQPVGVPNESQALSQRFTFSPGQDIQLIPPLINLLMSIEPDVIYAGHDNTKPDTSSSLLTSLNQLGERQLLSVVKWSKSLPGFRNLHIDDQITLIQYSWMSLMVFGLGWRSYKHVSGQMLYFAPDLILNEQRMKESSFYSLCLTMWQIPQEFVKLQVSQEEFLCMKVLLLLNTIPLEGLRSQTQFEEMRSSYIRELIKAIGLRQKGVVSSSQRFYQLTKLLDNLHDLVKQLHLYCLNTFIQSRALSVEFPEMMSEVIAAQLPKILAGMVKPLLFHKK", "test": "qHTS assay to identify small molecule antagonists of the progesterone receptor (PR) signaling pathway (AID 1346795)", "settings": "PR-UAS-bla HEK293T, beta-lactamase FRET ratio, 16 h; series mostly up to 92.4 µM", "from_the_text": "National Center for Advancing Translational Sciences [NCATS]\nNIH Chemical Genomics Center [NCGC]\nU.S. Environmental Protection Agency [EPA]\nNational Institutes of Environmental Health Sciences [NIEHS]\nNational Toxicology Program [NTP]\nU.S. Food and Drug Administration [FDA]\nProgesterone receptor (PR), a nuclear hormone receptor, plays an important role in development, metabolic homeostasis and reproduction. […] Endocrine disrupting chemicals (EDCs) and their interactions with steroid hormone receptors like PR causes disruption of normal endocrine function. To identify the compounds that inhibit PR signaling, a PR-UAS-bla GripTite cell line i.e. PR-UAS-bla HEK293T (Invitrogen, Carlsbad, CA, USA) containing a beta-lactamase reporter gene under the control of an Upstream Activator Sequence (UAS) was used to screen Tox21 10K compound library.\nTox21 Assay Protocol Summary:\nPR-UAS-bla HEK293T cells were dispensed at 3,000 cells/4 uL of assay medium containing 2% charcoal stripped FBS per well into black wall/clear-bottom 1536-well plates using a Multidrop Combi (ThermoFisher Scientific, Waltham, MA) dispenser. After the assay plates were incubated at a 37C and 5% CO2 for 6 hr, 23 nL of compounds dissolved in DMSO, positive controls or DMSO only was transferred to the assay plate by a Pintool station (Kalypsys, San Diego, CA), followed by addition of 1 uL (1nM as final concentration) of Promegestone (R5020) in assay medium using a BioRAPTR FRD (Flying Reagent Dispenser, Aurora Discovery, San Diego, CA). The plates were incubated at 37C and 5% CO2 for 16 hr. Then 1 uL of LiveBLAzer B/G FRET substrate was added using a FRD. After the plates were incubated at room temperature for 2 hours, fluorescence intensity was measured by an Envision plate reader (PerkinElmer, Shelton, CT)."}
{"smiles": "CC(Cl)Cl", "Potency": "inactive"}
{"smiles": "COC(=O)c1cncn1C(C)c1ccccc1", "note": "(stereo not given)", "Potency": "inactive"}
{"smiles": "O=C(CBr)Nc1ccc(Cl)cc1C(=O)c1ccccc1F", "Potency": "21.1 µM (active)"}
{"smiles": "CN1C(=O)C(O)N=C(c2ccccc2)c2cc(Cl)ccc21", "note": "(stereo not given)", "Potency": "inactive"}
{"smiles": "CCCCCCCCCCOC(=O)c1ccccc1C(=O)OCCCCCCCCCC", "Potency": "inactive"}
{"smiles": "O=C(O)C1(c2ccc3c(c2)OC[C@H](Cc2ccc(-c4ccccc4)cc2)[C@H]3O)CCCC1", "Potency": "48.6 µM (active)"}
{"smiles": "CCCCCCC#N", "Potency": "inactive"}
{"smiles": "Clc1cc(Cl)c(Cl)c(Cl)c1", "Potency": "inactive"}
{"smiles": "CCOP(=O)(OCC)O/C(=C/Cl)c1ccc(Cl)cc1Cl", "Potency": "10.9 µM (active)"}
{"smiles": "Brc1ccc(Oc2ccccc2)cc1", "Potency": "inactive"}
{"smiles": "CCOP(=S)(Oc1ccc([N+](=O)[O-])cc1)c1ccccc1", "note": "(stereo not given)", "Potency": "2.17 µM (active)"}
{"smiles": "CC(C)N(CCC(C(N)=O)(c1ccccc1)c1ccccn1)C(C)C", "note": "(stereo not given)", "Potency": "inactive"}
{"smiles": "CN(C)c1ccc(N(C)C)cc1", "Potency": "inactive"}
{"smiles": "COc1c(C(C)(C)C)cc([N+](=O)[O-])c(C)c1[N+](=O)[O-]", "Potency": "inactive"}
{"smiles": "O=C(CBr)c1ccccc1", "Potency": "inactive"}
{"smiles": "IC(I)=C(I)I", "Potency": "17.2 µM (active)"}
{"smiles": "NC(=O)CI", "Potency": "inactive"}
{"smiles": "N#CCc1ccccc1", "Potency": "inactive"}
{"smiles": "ClCc1ccccc1", "Potency": "inactive"}
{"smiles": "c1ccoc1", "Potency": "inactive"}
{"smiles": "ClCc1cccc(Cl)c1", "Potency": "inactive"}
{"smiles": "C[C@H]1CNCCc2ccc(Cl)cc21", "Potency": "inactive"}
{"smiles": "O=C(NC(=O)c1c(F)cccc1F)Nc1ccc(OC(F)(F)C(F)OC(F)(F)F)c(Cl)c1", "note": "(stereo not given)", "Potency": "inactive"}
{"smiles": "C[N+](C)(C)CCCl", "Potency": "inactive"}
{"smiles": "O=Cc1ccc2c(c1)OCO2", "Potency": "inactive"}
{"smiles": "CCOP(=O)(OCC)SCCSCC", "Potency": "inactive"}
{"smiles": "CCCCCC[N+](=O)[O-]", "Potency": "inactive"}
{"smiles": "NCC(CC(=O)O)c1ccc(Cl)cc1", "note": "(stereo not given)", "activity change, negative = inhibition": "7.47% [at 0.348 µM]"}
{"smiles": "CCOP(O)OCC", "Potency": "inactive"}
{"smiles": "CN1C(=O)NC(=O)C(C)(C2=CCCCC2)C1=O", "note": "(stereo not given)", "Potency": "inactive"}
{"smiles": "Cc1ccc(N)cc1C", "Potency": "inactive"}
{"smiles": "CCOC(=O)COc1cc(-c2nn(C)c(OC(F)F)c2Cl)c(F)cc1Cl", "Potency": "inactive"}
{"smiles": "CC/C(=N\\OC/C=C/Cl)C1=C(O)CC(C2CCOCC2)CC1=O", "note": "(stereo not given)", "Potency": "inactive"}
{"smiles": "Clc1cc(C(Cl)(Cl)Cl)cnc1Cl", "Potency": "inactive"}
{"smiles": "O=C(O)C(F)(F)C(F)(F)C(F)(F)C(F)(F)C(F)(F)C(F)(F)C(F)(F)C(F)(F)C(F)(F)C(F)(F)F", "Potency": "inactive"}
{"smiles": "CCCCCCCCOC(=O)c1ccc(C(=O)OCCCCCCCC)c(C(=O)OCCCCCCCC)c1", "Potency": "inactive"}
{"smiles": "COC(=O)C(Br)CBr", "note": "(stereo not given)", "Potency": "inactive"}
{"smiles": "CCC(Br)(CC)C(=O)NC(N)=O", "Potency": "inactive"}
{"smiles": "CNC(C)Cc1ccccc1OC", "note": "(stereo not given)", "Potency": "inactive"}
{"smiles": "CC1Sc2c(C(=O)O)c(=O)c3cc(F)c(N4CCNCC4)cc3n21", "note": "(stereo not given)", "Potency": "inactive"}
